# Records with an inconclusive call do not appear. Active and inactive are the calls of the source. Calls follow the shape of the dose curve; as a rule, active = well fitted inhibition curve with a large enough effect; inconclusive = small, poorly fitted or top-dose-only effect; inactive = no such curve, though single readings can be large or run the other way.
# Assay: qHTS assay for measurement of the activity of small molecule inhibitors on Zika virus induced Caspase-3 activity in human iPSC derived neural progenitor cells (hNPCs) (AID 1224857); also: % of control where 0% means no effect; nearly all actives have a fitted effect of over 65% in size
# Conditions: hNPCs ZIKV-induced caspase-3/7, Caspase-Glo luminescence, 6 h; series mostly up to 45.7 µM; activity change, negative = inhibition: at the top concentration
# Description: National Center for Advancing Translational Sciences [NCATS]
# Johns Hopkins University School of Medicine
# Increase in the Caspase-3 activity indicates an activation of apoptosis cell death pathway caused by Zika virus infection in certain types of neuronal cells including human neural progenitor cells (hNPCs), astrocytes, and astrocytoma cell line (SNB-19). This cell-based caspase-3 activity assay measures the increased caspase-3 activity in the human iPSC derived neural progenitor cells (hNPCs) after a 6-hour Zika virus infection with a luminescence readout. A decrease in the luminescence signal in this assay by small molecule treatment indicates an inhibitory effect of that small molecule on the Zika virus induced caspase-3 activity that may correlate with its effect on reduction of Zika virus caused cell death.
# The medium for hNPCs consists of DMEM/F12, N2 supplement (ThermoFisher, Cat.# 17502048), NEAA (ThermoFisher, Cat. # 11140050), 2 ug/ml heparin, 2 uM cyclopamine, and B27 (ThermoFisher, Cat. # 17504044). A Caspase-Glo 3/7 assay kit (catalog number G8092; Promega, Madison, WI) was used to detect caspase-3 activity induced by Zika virus infection in human cells. The reagent mixture was reconstituted as described in the protocol from the manufacturer. Polystyrene tissue culture treated and PDL coated white plates were obtained from Greiner Bio-One (Monroe, NC). Cells were seeded in 384- or 1536-well assay plates and cultured at 37 C with 5% CO2 for 16 to 20 hours. The typical cell seeding density in the 1536-well plate assay is 350 cells/well in 3 ul medium for hNPCs in tissue culture treated plates. Compounds were added to cells and incubated for one hour before addition of ZIKV solution to cells (2 FFU/cell). After incubation at 37 C with 5% CO2 for 6 hours, the reagent mixture of Caspase-Glo 3/7 assay kit was added to each well, followed by incubation at room temperature for 30 minutes. The luminescence intensity of the assay plates was measured using a ViewLux plate reader (PerkinElmer). Data were normalized by using the cell-containing wells without ZIKV as a negative control (0% induction of caspase 3/7 activity) and wells containing ZIKV infected cells (Caspase-3 activity induced) as a positive control (100% induction of caspase 3 activity). The percentage inhibitions of the increased Caspase-3 activity by small molecule inhibitors were then calculated.
row,Structure (SMILES),"activity change, negative = inhibition"
1,COc1ccc2cc(C=O)ccc2c1,-17.6% (inactive)
2,O=C(Oc1ccccc1)c1cccc(C(=O)Oc2ccccc2)c1,-184% [at 92.8 µM] (inactive)
3,O=C(NO)c1ccccc1,5.26% [at 92.8 µM] (inactive)
4,O=C(O)CCC(=O)OC[C@@H](NC(=O)C(Cl)Cl)[C@H](O)c1ccc([N+](=O)[O-])cc1,-24.5% (inactive)
5,CC(C(O)c1ccccc1)N(C)CCOC(c1ccccc1)c1ccccc1 (stereo not given),2.6% (inactive)
6,C1=CC2C3C=CC(C3)C2C1 (stereo not given),8.19% [at 92.8 µM] (inactive)
7,CC(NN)c1ccccc1 (stereo not given),-0.643% [at 20.5 µM] (inactive)
8,Cc1c(F)cc2c(=O)c(C(=O)O)cn3c2c1CCC3C (stereo not given),-0.0343% (inactive)
9,CCN1C(=O)c2ccccc2C1Nc1ccc(OCCN2CCCCC2)cc1 (stereo not given),4.47% (inactive)
10,C[C@@H]1CCC[C@H](C)N1CCCC(O)(c1ccccc1)c1ccccn1 (stereo not given in full),-1.18% (inactive)
11,C=C(C)C(=O)OCC(O)CO (stereo not given),-2.99% (inactive)
12,C[C@H]1C[C@H]2[C@@H]3CCC4=CC(=O)C=C[C@]4(C)[C@H]3C(=O)C[C@]2(C)[C@@]1(O)C(=O)CO,-3.06% (inactive)
13,Cc1cc(C(C)(C)C)c(O)c(C(C)(C)C)c1,16.2% (inactive)
14,O=C(O)CNC(=O)CNC(=O)CNC(=O)CSC(=O)c1ccccc1,-8.25% (inactive)
15,CC(C)CCCC(C)NCCC(C)C (stereo not given),3.62% (inactive)
16,CCCCC(O)/C=C(C)/C=C/C=C/C(=O)N1CCCC1=O (stereo not given),21% (inactive)
17,CC(C)(C)C(=O)OCOC(=O)C1N2C(=O)CC2S(=O)(=O)C1(C)C (stereo not given),6.48% (inactive)
18,CC(C)=CCNc1ncnc2c1ncn2[C@@H]1O[C@H](CO)[C@@H](O)[C@H]1O,52.2% (inactive)
19,O=C(Nc1ccc(Cl)cc1)Nc1ccc(Cl)c(C(F)(F)F)c1,35.1% (inactive)
20,O=C(O)CCCC[P+](c1ccccc1)(c1ccccc1)c1ccccc1,-8.81% (inactive)

row,Structure (SMILES),"activity change, negative = inhibition"
1,CCCCCN(CCCOC)C(=O)C(CCC(=O)O)NC(=O)c1ccc(Cl)c(Cl)c1 (stereo not given),-6.93% (inactive)
2,Nc1c[n+](N2CCOCC2)no1,-17.1% (inactive)
3,CCOC(=O)OCC/C(SC(=O)OCC)=C(\C)N(C=O)Cc1cnc(C)nc1N,2.13% (inactive)
4,Clc1ccc2c(c1)Nc1ccccc1S2,-3% (inactive)
5,Fc1ccc(C(c2ccc(F)cc2)N2CCNCC2)cc1,3.92% (inactive)
6,COc1ccc([C@@H]2Sc3ccccc3NC(=O)[C@@H]2O)cc1,8.87% (inactive)
7,Nc1c2ccccc2nc2ccccc12,7.84% (inactive)
8,CC(=O)O[C@H]1CC[C@@]2(C)C(=CC[C@@H]3[C@@H]2CC[C@]2(C)C(C(C)=O)=CC[C@@H]32)C1,-14.3% (inactive)
9,CCOC(=O)Oc1ccc(CCNC(=O)[C@H](CCSC)NC(C)=O)cc1OC(=O)OCC,-21.5% (inactive)
10,CCCCCCOC(=O)NC(=N)c1ccc(NCc2nc3cc(C(=O)N(CCC(=O)OCC)c4ccccn4)ccc3n2C)cc1,4.85% (inactive)
11,CC1(C)S[C@@H]2[C@H](NC(=O)C(c3ccccc3)S(=O)(=O)O)C(=O)N2[C@H]1C(=O)O (stereo not given in full),-7.71% (inactive)
12,CC(C)(Oc1ccc(Cl)cc1)C(=O)OCCCOC(=O)C(C)(C)Oc1ccc(Cl)cc1,28.9% (inactive)
13,COC(=O)C1=C(C)NC(C)=C(C(=O)OCCc2ccc(N3CCN(C(c4ccccc4)c4ccccc4)CC3)cc2)C1c1cccc([N+](=O)[O-])c1 (stereo not given),-2.86% (inactive)
14,Cc1[nH]cnc1-c1ccc(Cl)cc1,-1.01% (inactive)
15,OCc1cccnc1,19.1% (inactive)
16,O=C(O)Cn1cnnn1,-15.5% (inactive)
17,CN1CC(=O)N2[C@H](c3ccc4c(c3)OCO4)c3[nH]c4ccccc4c3C[C@@H]2C1=O,-1.13% (inactive)
18,O=C(CO)[C@@H](O)[C@H](O)[C@@H](O)CO,6.49% (inactive)
19,Cc1ccc(Cl)c(OCC(O)CNC(C)(C)C)c1 (stereo not given),6.91% (inactive)
20,Cc1c(C)c2c(c(C)c1OC(=O)CCC(=O)OCCO)CC[C@@](C)(CCC[C@H](C)CCC[C@H](C)CCCC(C)C)O2,13.5% (inactive)
